# Results taken from PubChem BioAssay.
# Test: binders of probe aFSTL3 on microarray, primary screen, stem cell growth factor project, biochemical, small-molecule microarray, fluorescence 635/667 (AID 1064);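 further: measures binding of the biotinylated anti-FSTL3 antibody to printed compounds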
# Conditions: higher = more signal
row,SMILES,composite z-score
1,COC(=O)C(CC#Cc1ccc2c(c1)[C@]1(C(=O)N2)[C@H](C(=O)N2CCN(c3ncccn3)CC2)[C@H]2C(=O)O[C@H](c3ccccc3)[C@H](c3ccccc3)N2[C@@H]1c1ccc(OCCO)cc1)C(=O)OC,-0.448
2,COCCOC(=O)N1C(=O)[C@@]2(c3cc(C#CC4=CCCCC4)ccc31)[C@H](c1ccccc1OCCO)N1[C@H](c3ccccc3)[C@H](c3ccccc3)OC(=O)[C@H]1[C@@H]2C(=O)N1CCCCCCC1,0.493
3,CCOC(=O)C[C@H]1[C@H](OC(=O)c2ccc(C(=O)c3ccccc3)cc2)[C@@H](NC(=O)Cc2ccc(OC)cc2)c2cc(OCCCO)ccc2N1C(=O)c1ccccc1,-0.045
4,C=CC[C@@]1(C(=O)N2CCOCC2)N=C(c2ccc(OCCCO)cc2)O[C@@H]1c1ccccc1CN=[N+]=[N-],-0.0448
5,NC(=O)NCC#Cc1ccc2c(c1)[C@]1(C(=O)N2)[C@H](C(=O)NC[C@H](O)c2ccccc2)[C@H]2C(=O)O[C@H](c3ccccc3)[C@H](c3ccccc3)N2[C@@H]1c1ccc(OCCO)cc1,0.565
6,C=C(COC)/C(=C/C[C@H](OC(=O)c1ccncc1)c1ccccc1OCCO)c1cnc2ccccc2c1,-0.776
7,[N-]=[N+]=Nc1ccccc1C[C@]1(C(N)=O)N=C(c2ccc(OCCCO)cc2)O[C@H]1c1ccccc1N=[N+]=[N-],0.12
8,CN1C(=O)C2C=CC(C(O)c3ccccn3)N(N(c3ccccc3)c3ccccc3)C2C1=O (stereo not given),0.733
9,NCCCCCCNC(=O)[C@@H]1C[C@@H]2C(=O)N[C@@H](CCCCN)C(=O)N2[C@@H]1c1cccc(OCCO)c1,1.06
10,O=C1N(Cc2ccccc2)c2ccccc2[C@@H]2OC(c3ccc(OCCCO)cc3)=N[C@]12Cc1ccccc1,0.677
11,CCCCCCCCCCC(O)C1C=CC2C(=O)N(C)C(=O)C2N1NC(=O)OC(C)(C)C (stereo not given),-0.318
12,OCCCC1=CC(c2ccc(CN3CCCC3)cc2)N(Cc2sc3ccccc3c2Cl)CC1 (stereo not given),1.46
13,[N-]=[N+]=Nc1ccccc1[C@@H]1OC(c2ccc(OCCCO)cc2)=N[C@]1(Cc1ccccc1)C(=O)NCC(O)CO (stereo not given in full),1.45
14,C=CCC(OC(C)=O)[C@@H]1[C@@H](N(Cc2cc3ccccc3o2)C(=O)c2ccc(-c3ccccc3)cc2)c2cc(OCCCO)ccc2N1C(=O)c1ccc2ccccc2c1 (stereo not given in full),-0.0256
15,Cc1cc(C)c(C(O)C2C=CC3C(=O)N(c4ccccc4)C(=O)C3N2Nc2ccc(C(C)C)cc2)c(C)c1 (stereo not given),0.224
16,COc1cc(OC)c(C(O)C2C=CC3C(=O)N(c4ccccc4)C(=O)C3N2Nc2ccccc2)cc1Br (stereo not given),0.0555
17,CO[C@H]1O[C@H](CO)[C@@H](OC(=O)Nc2ccccc2-c2ccccc2)[C@H](OC(=O)Nc2ccc3c(c2)OCO3)[C@H]1OC(=O)Nc1ccc2c(c1)OCO2,-0.0811
18,CC1CC/C=C\[C@H]2OC34C=CCN(c5ccc(Cl)cc5)C(=O)[C@H]3N(CCCCCO)C(=O)[C@]4(C)C2C(=O)O1 (stereo not given in full),0.124

row,SMILES,composite z-score
1,CC(C)N1C(=O)c2ccccc2[C@@H](C(=O)NC2CC2)[C@@H]1c1ccc(CO)cc1,-0.236
2,COCCCNC(=O)[C@@]1(Cc2ccccc2CN=[N+]=[N-])N=C(c2ccc(OCCCO)cc2)O[C@H]1c1ccccc1,-0.102
3,COc1ccc([Si](C)(C)[C@@H]2[C@@H](CCO)O[C@]3(C(=O)N(Cc4ccc(N5CCCCC5=O)cc4)c4ccccc43)[C@H]2C)cc1,-0.343
4,C=C(/C(=C/C[C@@H](OC(C)=O)c1cccc(OCCO)c1)c1cc(C(=O)OC)ccc1OC)C(C)C,-0.367
5,C=C(COC)C(=O)CC[C@@H](OC(=O)c1cccnc1)c1ccc(OCCO)cc1,0.193
6,CN(C)c1ccc(C(O)C2C=CC3C(=O)N(c4ccccc4)C(=O)C3N2Nc2ccc([N+](=O)[O-])cc2)cc1 (stereo not given),0.155
7,C=C[C@@H](COC(C)=O)N(C(=O)OC(C)(C)C)S(=O)(=O)c1ccc(Br)cc1,0.0095
8,CCCC[C@@H](O)C1=C(COc2ccccc2)C[C@H]2C(=O)N(C)C(=O)[C@H]2[C@H]1CO,-0.417
9,COC(=O)c1ccc([C@H](NC(=O)c2ccco2)[C@]2(C)C[C@H]2C2CCCCC2)cc1,0.685
10,COc1ccc(CN(C2=CC[C@@]3(C(N)=O)C(=O)C(Cl)=C(Cl)C(=O)[C@@]3(C#N)C2)S(=O)(=O)c2ccc(Br)cc2)cc1,-0.181
11,COC(=O)c1cn(C[C@@H](Cc2ccccc2)NC(=O)N[C@H](CO)CCc2oc(C(C)=O)c(C(=O)OC)c2C(=O)OC)nn1,-0.695
12,CCOC(=O)C[C@H]1[C@H](OC(=O)c2cc3ccccc3oc2=O)[C@@H](NC(=O)c2ccc(-c3ccccc3)cc2)c2cc(OCCCO)ccc2N1C(=O)c1ccccc1,-0.561
13,COC(=O)[C@@]1(Cc2ccc(OC)cc2)[C@H]2c3cc(C(=O)N(C)C)n(C[C@H](O)CO)c3C[C@H]2CN1C(=O)c1ccccc1,1.37
14,CC(C)[Si](C#C[Si](C(C)C)(C(C)C)C(C)C)(O[C@H](C)c1cn([C@H](CO)Cc2ccccc2)nn1)C(C)C,-0.311
15,CCOC(=O)C1=CC[C@@H](c2ccccc2C(F)(F)F)N(S(=O)(=O)c2ccc(C)cc2)[C@H]1c1ccc(C#N)cc1,-0.0042
16,C[N+](C)(C)CCCC[C@@H]1NC(=O)[C@H]2C[C@@H](C(=O)NCCCCCCN)[C@@H](c3ccc(O)cc3)N2C1=O,0.239
17,CC(C)N1CC=CC23O[C@@H]4C=CCOC(=O)[C@@H]4[C@H]2C(=O)N(CCCO)[C@@H]3C1=O (stereo not given in full),0.645
